The source of these data is ChEMBL document CHEMBL1961873, “Compounds: GSK PKIS; Assays: Nanosyn kinase panel” (2012).

Assay [1] has as its target Leukocyte tyrosine kinase receptor (Homo sapiens) (UniProt P29376). To be noted: at 1 µM.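 Also: each value is the mean inhibition of LTK.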
Assay [2] concerns the target Tyrosine-protein kinase Lyn (Homo sapiens) (UniProt P07948). To be noted: at 0.1 µM.
Assay [3] shares this target. The following applies: at 1 µM.
For assay [4] the target is unchanged. The following applies: at 0.1 µM. This is another data set of the same source.
Assay [5] shares this target. To be noted: at 1 µM. This is another data set of the same source.
For assay [6], the target named is T1, Tyrosine-protein kinase Mer (Homo sapiens) (UniProt Q12866).
T1 sequence (whole entry): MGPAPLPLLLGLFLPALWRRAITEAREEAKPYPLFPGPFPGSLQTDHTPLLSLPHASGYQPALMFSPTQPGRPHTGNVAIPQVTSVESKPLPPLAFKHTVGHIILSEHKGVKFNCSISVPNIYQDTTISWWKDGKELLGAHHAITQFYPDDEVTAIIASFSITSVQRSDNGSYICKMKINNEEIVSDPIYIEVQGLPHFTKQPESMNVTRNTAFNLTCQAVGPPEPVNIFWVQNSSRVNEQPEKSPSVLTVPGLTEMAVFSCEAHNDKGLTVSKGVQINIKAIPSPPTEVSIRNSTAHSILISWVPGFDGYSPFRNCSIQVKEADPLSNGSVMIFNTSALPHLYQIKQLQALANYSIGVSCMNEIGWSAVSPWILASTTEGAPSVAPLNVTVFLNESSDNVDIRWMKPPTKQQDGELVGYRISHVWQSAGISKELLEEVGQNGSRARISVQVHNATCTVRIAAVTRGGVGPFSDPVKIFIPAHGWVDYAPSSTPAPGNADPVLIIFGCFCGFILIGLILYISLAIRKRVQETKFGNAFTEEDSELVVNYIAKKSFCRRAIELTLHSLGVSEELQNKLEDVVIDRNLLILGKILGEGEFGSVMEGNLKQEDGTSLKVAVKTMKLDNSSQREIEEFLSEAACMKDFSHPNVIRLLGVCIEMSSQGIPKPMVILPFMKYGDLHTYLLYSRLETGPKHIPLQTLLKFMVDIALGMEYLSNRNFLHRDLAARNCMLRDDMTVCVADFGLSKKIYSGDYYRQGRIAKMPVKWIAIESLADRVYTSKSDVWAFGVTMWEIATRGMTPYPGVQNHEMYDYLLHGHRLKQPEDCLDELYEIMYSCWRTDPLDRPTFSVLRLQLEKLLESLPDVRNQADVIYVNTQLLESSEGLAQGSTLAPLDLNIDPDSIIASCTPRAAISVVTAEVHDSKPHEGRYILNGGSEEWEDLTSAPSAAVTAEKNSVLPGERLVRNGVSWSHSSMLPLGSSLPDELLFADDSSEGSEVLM
To be noted: at 0.1 µM.

Assay [7] deals with T1, Tyrosine-protein kinase Mer (Homo sapiens). To be noted: at 1 µM.
The target in assay [8] is Hepatocyte growth factor receptor (Homo sapiens) (UniProt P08581). To be noted: at 0.1 µM.
Chain of Hepatocyte growth factor receptor (Homo sapiens) (P08581 whole entry): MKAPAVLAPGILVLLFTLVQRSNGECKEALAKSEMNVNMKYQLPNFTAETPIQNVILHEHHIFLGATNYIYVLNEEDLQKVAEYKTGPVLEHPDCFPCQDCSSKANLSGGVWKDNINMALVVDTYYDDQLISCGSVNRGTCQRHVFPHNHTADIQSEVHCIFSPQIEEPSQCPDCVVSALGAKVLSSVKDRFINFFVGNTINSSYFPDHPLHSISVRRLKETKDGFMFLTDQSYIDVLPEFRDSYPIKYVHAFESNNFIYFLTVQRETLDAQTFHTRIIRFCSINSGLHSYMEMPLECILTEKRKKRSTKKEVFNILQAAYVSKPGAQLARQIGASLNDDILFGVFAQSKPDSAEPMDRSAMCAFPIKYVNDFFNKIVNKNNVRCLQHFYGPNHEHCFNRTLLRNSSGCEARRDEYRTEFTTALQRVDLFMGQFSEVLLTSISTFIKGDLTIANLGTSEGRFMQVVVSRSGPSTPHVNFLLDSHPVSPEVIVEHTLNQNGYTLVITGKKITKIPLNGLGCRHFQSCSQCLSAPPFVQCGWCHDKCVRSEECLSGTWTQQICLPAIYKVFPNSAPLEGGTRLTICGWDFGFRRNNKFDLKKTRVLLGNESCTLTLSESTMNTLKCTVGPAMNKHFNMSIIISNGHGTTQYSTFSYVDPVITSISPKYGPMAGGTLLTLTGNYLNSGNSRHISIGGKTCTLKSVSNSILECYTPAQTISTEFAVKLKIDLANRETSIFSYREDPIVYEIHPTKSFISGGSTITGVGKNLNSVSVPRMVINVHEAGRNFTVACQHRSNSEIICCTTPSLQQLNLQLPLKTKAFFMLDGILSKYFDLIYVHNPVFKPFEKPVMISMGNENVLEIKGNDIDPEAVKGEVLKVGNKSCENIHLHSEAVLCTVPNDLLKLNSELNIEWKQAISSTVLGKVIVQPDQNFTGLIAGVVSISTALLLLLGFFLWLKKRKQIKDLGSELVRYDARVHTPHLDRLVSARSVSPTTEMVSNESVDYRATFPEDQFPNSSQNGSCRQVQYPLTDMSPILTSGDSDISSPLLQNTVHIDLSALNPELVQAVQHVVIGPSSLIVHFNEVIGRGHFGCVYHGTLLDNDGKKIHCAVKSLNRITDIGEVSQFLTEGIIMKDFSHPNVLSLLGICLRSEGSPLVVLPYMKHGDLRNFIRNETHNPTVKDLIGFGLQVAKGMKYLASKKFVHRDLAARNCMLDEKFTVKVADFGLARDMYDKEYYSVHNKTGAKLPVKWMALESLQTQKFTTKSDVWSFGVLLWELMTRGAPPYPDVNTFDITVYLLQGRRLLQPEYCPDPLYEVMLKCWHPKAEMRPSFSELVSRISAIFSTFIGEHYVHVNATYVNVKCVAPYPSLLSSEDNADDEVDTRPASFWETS
Assay [9] has the same target. The following applies: at 1 µM.
The target of assay [10] is T2, Muscle, skeletal receptor tyrosine-protein kinase (Homo sapiens) (UniProt O15146).
T2 sequence (whole entry): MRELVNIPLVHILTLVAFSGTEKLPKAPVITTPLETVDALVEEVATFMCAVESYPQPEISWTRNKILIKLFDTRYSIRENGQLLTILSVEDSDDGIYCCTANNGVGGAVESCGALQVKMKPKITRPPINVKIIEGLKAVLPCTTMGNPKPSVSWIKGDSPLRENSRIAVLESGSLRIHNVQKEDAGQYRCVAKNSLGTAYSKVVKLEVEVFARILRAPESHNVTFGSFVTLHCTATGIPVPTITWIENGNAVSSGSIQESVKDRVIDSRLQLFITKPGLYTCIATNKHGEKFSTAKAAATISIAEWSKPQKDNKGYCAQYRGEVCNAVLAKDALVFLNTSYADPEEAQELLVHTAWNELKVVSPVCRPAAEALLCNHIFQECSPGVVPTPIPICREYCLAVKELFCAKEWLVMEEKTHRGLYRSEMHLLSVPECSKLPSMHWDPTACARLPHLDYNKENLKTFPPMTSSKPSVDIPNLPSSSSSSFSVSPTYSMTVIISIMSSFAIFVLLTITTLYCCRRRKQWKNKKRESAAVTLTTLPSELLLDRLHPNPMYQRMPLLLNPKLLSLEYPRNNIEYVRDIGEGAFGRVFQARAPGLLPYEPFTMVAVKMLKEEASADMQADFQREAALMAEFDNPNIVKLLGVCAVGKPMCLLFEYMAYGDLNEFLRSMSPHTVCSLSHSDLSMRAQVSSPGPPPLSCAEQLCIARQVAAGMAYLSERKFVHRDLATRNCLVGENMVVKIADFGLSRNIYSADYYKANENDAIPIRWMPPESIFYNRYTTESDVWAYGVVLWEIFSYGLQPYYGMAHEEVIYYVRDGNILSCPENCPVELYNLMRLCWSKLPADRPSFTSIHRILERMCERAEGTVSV
The following applies: at 0.1 µM.

Assay [11] addresses T2, Muscle, skeletal receptor tyrosine-protein kinase (Homo sapiens). To be noted: at 1 µM.
The target of assay [12] is Platelet-derived growth factor receptor alpha (Homo sapiens) (UniProt P16234). To be noted: at 0.1 µM.
Chain of Platelet-derived growth factor receptor alpha (Homo sapiens) (P16234 whole entry): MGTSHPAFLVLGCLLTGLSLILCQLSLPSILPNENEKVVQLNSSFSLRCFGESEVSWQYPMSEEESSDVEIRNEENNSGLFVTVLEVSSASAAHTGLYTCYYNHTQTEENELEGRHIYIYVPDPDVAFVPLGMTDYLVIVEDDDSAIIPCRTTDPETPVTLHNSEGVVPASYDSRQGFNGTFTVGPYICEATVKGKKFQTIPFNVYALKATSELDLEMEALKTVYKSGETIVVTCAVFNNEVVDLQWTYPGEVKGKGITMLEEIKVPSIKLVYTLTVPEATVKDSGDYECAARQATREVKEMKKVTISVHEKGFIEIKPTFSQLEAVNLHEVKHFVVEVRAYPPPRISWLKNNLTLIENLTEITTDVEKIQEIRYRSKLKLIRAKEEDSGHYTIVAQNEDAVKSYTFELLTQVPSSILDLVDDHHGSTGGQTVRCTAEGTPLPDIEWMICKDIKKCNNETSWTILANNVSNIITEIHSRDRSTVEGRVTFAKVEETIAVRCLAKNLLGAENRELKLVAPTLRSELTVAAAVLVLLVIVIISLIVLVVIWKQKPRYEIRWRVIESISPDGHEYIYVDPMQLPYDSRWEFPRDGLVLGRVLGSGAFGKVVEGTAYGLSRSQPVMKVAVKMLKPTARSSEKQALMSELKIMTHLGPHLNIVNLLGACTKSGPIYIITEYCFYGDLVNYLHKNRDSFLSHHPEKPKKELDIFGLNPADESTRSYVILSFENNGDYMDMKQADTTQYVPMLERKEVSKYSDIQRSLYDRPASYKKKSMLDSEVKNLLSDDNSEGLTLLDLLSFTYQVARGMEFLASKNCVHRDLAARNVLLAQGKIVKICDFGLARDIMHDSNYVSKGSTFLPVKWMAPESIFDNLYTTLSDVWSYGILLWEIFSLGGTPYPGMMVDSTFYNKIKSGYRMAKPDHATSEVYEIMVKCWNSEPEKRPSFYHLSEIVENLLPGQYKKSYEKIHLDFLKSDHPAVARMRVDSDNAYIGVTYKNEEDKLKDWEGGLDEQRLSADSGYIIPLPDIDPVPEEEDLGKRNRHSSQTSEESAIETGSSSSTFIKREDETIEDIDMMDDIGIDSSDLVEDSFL
The target is the same in assay [13]. To be noted: at 1 µM.
Assay [14] relates to Platelet-derived growth factor receptor alpha (Homo sapiens), P16234 [D842V]. The following applies: at 0.1 µM.
The test system is the same in assay [15]. The following applies: at 1 µM.
For assay [16], the system named is Platelet-derived growth factor receptor alpha (Homo sapiens), P16234 [T674I]. To be noted: at 0.1 µM.
For assay [17] the test system is unchanged. To be noted: at 1 µM.
For assay [18], the system named is Platelet-derived growth factor receptor alpha (Homo sapiens), P16234 [V561D]. To be noted: at 0.1 µM.
For assay [19] the test system is unchanged. To be noted: at 1 µM.
The target of assay [20] is Platelet-derived growth factor receptor beta (Homo sapiens) (UniProt P09619). To be noted: at 0.1 µM.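 Also: reported value is the mean percent inhibition of the kinase.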
Chain of Platelet-derived growth factor receptor beta (Homo sapiens) (P09619 whole entry): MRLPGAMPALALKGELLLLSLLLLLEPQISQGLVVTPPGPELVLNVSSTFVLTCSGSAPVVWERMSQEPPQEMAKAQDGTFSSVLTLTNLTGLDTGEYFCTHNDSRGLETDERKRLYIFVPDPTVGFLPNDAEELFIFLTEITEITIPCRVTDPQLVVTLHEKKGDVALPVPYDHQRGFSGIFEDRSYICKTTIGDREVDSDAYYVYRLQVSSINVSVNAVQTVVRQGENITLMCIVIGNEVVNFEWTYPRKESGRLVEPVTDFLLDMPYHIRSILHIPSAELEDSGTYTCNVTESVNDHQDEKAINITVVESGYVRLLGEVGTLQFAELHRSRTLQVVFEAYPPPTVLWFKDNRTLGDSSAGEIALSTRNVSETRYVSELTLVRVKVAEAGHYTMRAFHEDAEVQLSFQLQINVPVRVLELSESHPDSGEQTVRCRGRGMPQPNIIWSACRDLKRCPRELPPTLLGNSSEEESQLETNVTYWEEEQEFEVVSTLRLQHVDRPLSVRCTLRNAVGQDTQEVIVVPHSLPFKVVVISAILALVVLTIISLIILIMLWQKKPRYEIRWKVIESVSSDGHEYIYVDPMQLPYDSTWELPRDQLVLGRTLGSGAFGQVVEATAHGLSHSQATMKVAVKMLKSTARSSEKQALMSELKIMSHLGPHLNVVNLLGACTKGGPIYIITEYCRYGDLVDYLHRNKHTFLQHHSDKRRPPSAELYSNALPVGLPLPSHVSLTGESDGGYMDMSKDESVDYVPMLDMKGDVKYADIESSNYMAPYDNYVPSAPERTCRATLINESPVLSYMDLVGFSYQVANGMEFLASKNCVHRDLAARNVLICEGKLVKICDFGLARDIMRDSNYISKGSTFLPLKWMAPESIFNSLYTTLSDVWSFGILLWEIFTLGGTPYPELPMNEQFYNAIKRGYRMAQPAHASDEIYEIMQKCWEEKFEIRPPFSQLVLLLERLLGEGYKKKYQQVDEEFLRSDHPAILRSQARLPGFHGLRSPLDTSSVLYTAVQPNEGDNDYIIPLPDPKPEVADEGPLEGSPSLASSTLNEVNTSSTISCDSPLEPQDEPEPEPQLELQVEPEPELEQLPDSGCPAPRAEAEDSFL

The structures appear in SMILES notation.

As a reminder, the inhibition is the drop in the measured response relative to a control, in per cent.

Chain of Tyrosine-protein kinase Lyn (Homo sapiens) (P07948 2-512 limits assumed): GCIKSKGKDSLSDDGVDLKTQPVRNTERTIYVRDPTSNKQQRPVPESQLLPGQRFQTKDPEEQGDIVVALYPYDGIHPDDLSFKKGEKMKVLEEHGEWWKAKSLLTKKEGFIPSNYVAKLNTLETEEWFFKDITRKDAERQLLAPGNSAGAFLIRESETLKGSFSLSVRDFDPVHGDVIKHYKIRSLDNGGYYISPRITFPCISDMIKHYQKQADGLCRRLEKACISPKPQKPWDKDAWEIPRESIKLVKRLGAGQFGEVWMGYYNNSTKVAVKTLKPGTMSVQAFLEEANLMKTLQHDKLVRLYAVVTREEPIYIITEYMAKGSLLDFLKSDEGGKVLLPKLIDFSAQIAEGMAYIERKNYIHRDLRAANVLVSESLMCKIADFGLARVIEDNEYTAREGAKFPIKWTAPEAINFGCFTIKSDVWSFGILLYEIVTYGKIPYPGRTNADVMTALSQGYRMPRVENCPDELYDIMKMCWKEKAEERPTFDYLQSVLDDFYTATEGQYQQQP
Chain of Leukocyte tyrosine kinase receptor (Homo sapiens) (P29376 whole entry): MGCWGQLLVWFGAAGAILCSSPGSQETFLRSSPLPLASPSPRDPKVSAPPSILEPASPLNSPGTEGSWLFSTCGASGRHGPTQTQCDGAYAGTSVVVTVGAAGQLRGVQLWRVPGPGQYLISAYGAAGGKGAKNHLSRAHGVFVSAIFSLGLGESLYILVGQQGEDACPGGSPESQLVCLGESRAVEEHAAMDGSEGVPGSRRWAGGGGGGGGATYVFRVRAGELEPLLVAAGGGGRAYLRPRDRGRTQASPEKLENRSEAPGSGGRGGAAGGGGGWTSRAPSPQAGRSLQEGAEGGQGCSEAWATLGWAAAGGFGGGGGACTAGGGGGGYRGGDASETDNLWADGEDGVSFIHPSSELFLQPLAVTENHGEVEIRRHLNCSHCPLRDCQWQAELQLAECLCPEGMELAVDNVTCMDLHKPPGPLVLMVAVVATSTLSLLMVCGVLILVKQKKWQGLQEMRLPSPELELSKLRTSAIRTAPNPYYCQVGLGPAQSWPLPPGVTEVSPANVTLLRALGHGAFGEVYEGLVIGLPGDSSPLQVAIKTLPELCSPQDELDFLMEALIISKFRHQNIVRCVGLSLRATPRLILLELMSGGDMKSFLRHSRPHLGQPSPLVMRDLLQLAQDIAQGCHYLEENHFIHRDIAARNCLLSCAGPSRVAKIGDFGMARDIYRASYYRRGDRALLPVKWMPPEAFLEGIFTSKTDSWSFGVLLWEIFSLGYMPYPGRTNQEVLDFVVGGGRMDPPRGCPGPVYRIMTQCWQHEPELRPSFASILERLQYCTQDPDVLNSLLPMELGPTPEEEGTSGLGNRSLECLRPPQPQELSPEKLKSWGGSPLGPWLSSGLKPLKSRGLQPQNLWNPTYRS

As to `COc1cc(Nc2nccc(-c3cnn4ncccc34)n2)cc(OC)c1`, the inhibition in assay [1] was determined as 34.1%; in assay [2], 3.81%; in assay [3], 29.3%; in assay [4] it was 2.46%; in assay [5] it was 23.6%; in assay [6], 1.07%. In addition, the inhibition in assay [7] was 16.6%; in assay [8] it was 4.01%; in assay [9], 14.4%; in assay [10] it was 6.23%; in assay [11], 42.5%; in assay [12], 19.5%. For the same molecule, the inhibition was 61.9% in assay [13]; 12.6% in [14]; 60.8% in assay [15]; 29% in assay [16]; 91.9% in assay [17]; 37.5% in assay [18]. Moreover, the inhibition in assay [19] came out at 75.2%; in [20], 40.2%.

In the case of `Cc1ccc(O)cc1Nc1ccnc2ccc(S(C)(=O)=O)cc12`, the inhibition in assay [1] stood at 10.2%; in [2], 93.2%; in [3] it was 96.7%; in assay [4] it was 91.9%; in assay [5] it was 96.2%; in [6], 3.15%. Besides, the inhibition was 4.83% in [7]; 5.51% in assay [8]; -0.38% in [9]; 2.4% in [10]; 5.56% in [11]; 72.2% in [12]. For the same molecule, the inhibition turned out to be 85% in [13]; 88.8% in [14]; 97.1% in assay [15]; 7.4% in assay [16]; 14.8% in assay [17]; 84.7% in assay [18]. The inhibition was 95% in [19] and 63.8% in assay [20].

For the molecule `CN(c1ccc(NC(=O)Nc2ccc(OC(F)(F)F)cc2)cc1)c1ccnc(Nc2cccc(S(N)(=O)=O)c2)n1`, the inhibition in assay [1] stood at 6.43%; in [2], 39.9%; in assay [3], 83.2%; in [4], 37.1%; in assay [5], 83.6%; in [6], 5.5%. The inhibition in assay [7] was determined as 49.2%; in assay [8], 34.4%; in assay [9], 64.9%; in assay [10] it was 8.36%; in [11], 58.5%; in assay [12], 76.3%. The inhibition in assay [13] worked out at 86.7%; in assay [14], 9.66%; in assay [15], 46.4%; in [16], 46.9%; in assay [17], 87.1%; in assay [18] it was 87.2%. In addition, the inhibition was 96.8% in assay [19] and 67.5% in assay [20].

For the molecule `CCS(=O)(=O)c1ccc(OC)c(Nc2ncc(-c3cccc(OC)c3)o2)c1`, the inhibition was 3.16% in assay [1]; 20.2% in assay [2]; 68.2% in [3]; 15.9% in [4]; 63.6% in [5]; 2.42% in [6]. Further, the inhibition is 7.73% in [7]; -0.79% in assay [8]; 2.24% in assay [9]; 4.87% in [10]; 23.5% in [12]; 58.4% in assay [13]. The inhibition stood at 10.9% in assay [14]; 55.3% in [15]; 4.09% in assay [16]; 10.2% in [17]; 19.6% in [18]; 68.7% in assay [19]. Besides, the inhibition in assay [20] was determined as 43.7%.

`COc1cc2ncnc(Nc3ccc4c(cnn4Cc4ccccc4)c3)c2cc1OC`: the inhibition in assay [1] was 2.45%; in [2] it was 10.4%; in assay [3], 46.1%; in assay [4], 7.01%; in assay [5], 40.7%; in [6], 7%. For the same molecule, the inhibition in assay [7] came to 45.5%; in assay [8], 2.31%; in [9], 4.07%; in assay [10], 3.2%; in [11], 2.89%; in assay [12], 9.97%. Besides, the inhibition in assay [13] amounted to 36.9%; in [14] it was 4%; in assay [15] it was 7.42%; in assay [16], 4.73%; in assay [17], 17%; in assay [18], 6.36%. Besides, the values for the inhibition in assay [19] and in [20] were 23.3% and 3.39%, respectively.

For the molecule `Nc1nccc(C#Cc2cncnc2Nc2ccc(OCc3cccc(F)c3)c(Cl)c2)n1`, the inhibition was 2.75% in [1]; 3.62% in assay [2]; 3.49% in [3]; 3.64% in assay [4]; 1.57% in [5]; 2.77% in [6]. For the same molecule, the inhibition in assay [7] stood at 9.35%; in assay [8] it was 4.74%; in assay [9] it was 8.47%; in assay [10], 4.37%; in assay [11] it was 5.94%; in [12] it was 15.4%. Besides, the inhibition in assay [13] came out at 15.5%; in assay [14], 4.4%; in assay [15] it was 4.87%; in assay [16], 5.45%; in assay [17], 7.68%; in assay [18] it was 4.25%. Also, the inhibition in assay [19] came to 4.88%; in assay [20], 7.6%.

As to `COc1ccc2ncnc(Nc3ccc(OCc4ccccc4)cc3)c2c1`, the inhibition in assay [1] is -0.07%; in assay [2], 2.3%; in assay [3] it was 6.36%; in assay [4] it was 1.2%; in [5] it was 4.75%; in assay [6], 2.16%. Also, the inhibition in assay [7] is 12.9%; in assay [8] it was -2.88%; in assay [9], 2.39%; in assay [10], 1.31%; in [11], 1.74%; in [12], 4.33%. Besides, the inhibition in assay [13] came out at 12.2%; in [14] it was 0.76%; in assay [15], 1.54%; in [16] it was 2.64%; in assay [17], 4.95%; in assay [18] it was 1.76%. For the same molecule, the inhibition in assay [19] amounted to 4.16%; in [20], 0.54%.
